High-throughput results (PubChem)
In the library only some 7.9% were active in any assay of this set; here they are far more common.
SW480 rereplic = DNA re-replication induction in SW480 cells | SW480 DNA re-replication, Hoechst DNA content imaging, 48 h | Potency, µM (titrated, usually from 46.1 µM), for inactives: at the highest dose re-replication activation, usual class: activators | hit rate 1.8% among 340,000 | AID 624297; note: % of control where 0% means no effect; nearly all actives have a fitted effect of over 55% in size
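SW480 cells exposed to compounds for 48 hr at 37 C, 5% CO2, then Hoechst-stained 40 min. Nuclear DNA content imaged by fluorescence scanning (405 nm excitation, 500-530 nm emission); re-replication scored as increased high-intensity nuclei.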
KB-3-1 cytotox = KB-3-1 parental cell cytotoxicity. Potency, µM (highest dose often 46.1 µM), hits mostly cytotoxic. KB-3-1 viability, CellTiter-Glo ATP luminescence, 72 h. hit rate 1.4% among 400,000; note: % is set by controls: 0 for no effect and ±100 for the full control effect; nearly all actives have a fitted effect of over 60% in size
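KB-3-1 cells, DMEM (no phenol red) + 10% FBS; compound by pin transfer, 72 h, 37 °C. Readout: CellTiter-Glo luminescence after 10 min. Data normalized, curve-fitted.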
HT1080 IDH1KD tx = HT-1080 IDH1 knockdown cell toxicity (counter line). Potency, µM (top dose mostly 46.1 µM), without a hit: at the top dose activity, negative = toxicity, actives largely listed as cytotoxic. AID 686971. hit rate 2% among 360,000. HT-1080 IDH1 knockdown viability, ATP luminescence, 48 h;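 note: 0% = DMSO wells and -100% = cell-free medium wells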
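In this qHTS, HT-1080 cells depleted of IDH1 are exposed for 48 h at 37 °C to compound titrations. Toxicity is scored from CellTiter-Glo luminescence, with DMSO as full viability and medium alone as none.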
KB-V1 cytotox = kills drug-selected multidrug resistant KB-V1 cells | hit rate 3.4% among 400,000 | KB-V1 MDR cells viability, CellTiter-Glo, 72 h | Potency, µM (titrated, usually from 46.1 µM), actives largely listed as cytotoxic; note: % is set by controls: 0 for no effect and ±100 for the full control effect; nearly all actives have a fitted effect of over 60% in size
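qHTS viability screen in drug-selected KB-V1 MDR cells: 72 h compound treatment at 37 degrees C, ATP luminescence end point.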
MCF10A rereplic = DNA re-replication induction in MCF 10a cells. MCF 10A DNA re-replication, Hoechst nuclear intensity, 48 h. Potency, µM (top dose mostly 46.1 µM), inactives show at the top dose activity, positive = re-replication, usual class: activators. hit rate 2.9% among 350,000. AID 624296; note: % of control where 0% means no effect; nearly all actives have a fitted effect of over 50% in size
HT1080-NT tox = kills 2HG-producing HT-1080-NT fibrosarcoma cells | Potency, µM (titrated, usually from 46.1 µM), inactives show top-dose activity, negative = less viability, actives largely listed as cytotoxic | HT-1080-NT fibrosarcoma viability, CellTiter-Glo ATP luminescence, 48 h | hit rate 1.6% among 360,000;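 note: NT is the 2HG producing partner of a matched IDH1 knockdown line; 0% = DMSO-treated cells and -100% = media-only wells without cells; nearly all actives have a fitted effect of over 55% in size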
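Read-out is CellTiter-Glo luminescence after 10 minutes at room temperature, following 48 hours' compound treatment of HT-1080-NT cells (750 cells/well, RPMI, 5% FBS, 37 degrees C).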
An asterisk follows results filed as active; i = inactive; ? = inconclusive; / = not tested or not shown; ! = a repeat was not active; [ ] = remark or other dose. Calls come from the whole dose curve; as a rule, active = well fitted curve in the direction sought with a large enough effect; inconclusive = small, poorly fitted or top-dose-only effect, or another doubt; inactive = no such curve, though single readings can be large; an effect the other way counts as inactive or inconclusive. Potency is the fitted concentration of half-maximal effect.

SMILES | SW480 rereplic | KB-3-1 cytotox | HT1080 IDH1KD tx | KB-V1 cytotox | MCF10A rereplic | HT1080-NT tox
Cc1nc2ccccc2n1/N=C/c1ccc([N+](=O)[O-])s1 | ? | ? | ? | 12µM* | 18µM* | ?
COc1ccc(-c2nnc(-c3cc4ccccc4oc3=O)o2)cc1 | 2% | i | 4% | i | -1% | 4%
O=[N+]([O-])c1cc(/C=N\O)ccc1Oc1ccc(F)cc1 | 2% | i | -16% | i | -8% | -10%
OC[C@@H]1O[C@](CO)(O[C@H]2O[C@H](CO)[C@@H](O)[C@H](O)[C@H]2O)[C@H](O)[C@H]1O | -3% | / | / | / | 0% | /
O=C(/C=C/c1cccc(F)c1)N1CCN(c2ccccn2)CC1 | 12% | i | -8% | i | -12% | 2%
Cc1cccc(-c2noc(-c3ccc(N4CCCC4)c([N+](=O)[O-])c3)n2)c1 | / | i | / | i | / | /
Cc1ccc(Cn2nc(C)c(NC(=O)CSc3nc4c(c(C(F)(F)F)n3)CCc3ccccc3-4)c2C)cc1 | -28% | ? | 1% | 4.1µM* | ? | 6%
COc1ccc(C(C(=O)NC(C)(C)C)n2c(COc3ccc(C)cc3)nc3ccccc32)cc1 (centres undefined) | / | i | ? | ? | / | ?
CCOC(=O)c1c(-c2ccccc2)oc2ccc(N(C(C)=O)S(=O)(=O)c3ccccc3)cc12 | / | i | / | i | / | /
CC(=O)Nc1nnc(SCc2cc(=O)c3cc(C)ccc3[nH]2)s1 | / | i | / | ? | / | /
CCC(C)[C@@H](NC(=O)OC(C)(C)C)c1nnc(S(=O)(=O)Cc2cccc(C)c2)o1 (some centres undefined) | ? | i | -21%[9.24 µM] | i | 16µM* | 18µM*
CC(C)C[C@@H](CO)N(Cc1ccccc1)S(=O)(=O)N(Cc1ccccc1)[C@H](CO)CC(C)C | 11% | ? | ? | 21µM*! | ? | ?
Cc1[nH]n(-c2ccccc2)c(=O)c1C(=O)c1cccc(F)c1 | -8% | ? | -4% | ? | 12% | ?
CC1(C(=O)NC2CCCCC2)CCC(=O)N1Cc1ccc2c(c1)OCO2 (centres undefined) | -78% | i | 2% | i | 5% | 20%
CC(C)C[C@@H](CO)N(Cc1ccccc1)S(=O)(=O)N(Cc1ccccc1)[C@@H](CO)CC(C)C | 0% | 23µM*! | ? | ? | ? | ?
COc1cccc(OCCSc2nc3ccccc3n2CC(=O)N2CCCCC2)c1 | / | i | / | i | / | /
O=C(NNC(=O)c1cc(Cl)ccc1O)c1cccs1 | 21µM* | i | ? | i | -3% | -28%
CCCn1nc(NC(=O)c2cccs2)c2cc3ccc(C)cc3nc21 | 15µM* | i | -3% | i | ? | -15%
COc1ccc(NC(=O)Cn2c(=O)n(CCCC(=O)NCc3ccccc3Cl)c(=O)c3ccccc32)c(OC)c1 | / | i | / | i | / | /
N=c1c2ccccc2nc2n1CCCCCCCCCCC2 | 6% | i | 23µM* | ? | ? | ?
COc1ccc(-c2c(C)c3ccc(O)cc3oc2=O)cc1 | -15% | i | -8% | i | 19% | -2%
CCCc1cc2c(OC(=O)CC)c(-c3ccc(C(=O)OCC)o3)c(=O)oc2cc1OC | ? | i | -7% | i | 21µM* | -5%
O=C(NC(=S)NNC(=O)c1ccccc1O)c1ccccc1 | 15µM* | ? | -25% | i | 30% | ?
O=C(N/N=C/C=C\c1ccccc1)c1cnccn1 | 0% | i | 17% | i | 0% | 13%
Cc1nc2c(c(C)nn2-c2ccccc2)c(C)c1CCC(=O)Nc1ccccc1 | / | i | / | i | / | /
SMILES | SW480 rereplic | KB-3-1 cytotox | HT1080 IDH1KD tx | KB-V1 cytotox | MCF10A rereplic | HT1080-NT tox
COc1ccc(Br)cc1C(=O)Nc1cccc(C)c1 | 3% | i | -6% | i | -5% | -3%
CC(=O)NS(=O)(=O)c1cccnc1Nc1cccc(Cl)c1C | 0.52µM* | i | -1% | i | -2% | 21%
CCOC(=O)[C@]12CCCC=C1N(Cc1ccco1)C(=O)[C@H](CC(=O)N1CCOCC1)C2 | / | i | 2% | i | / | 17%
CC(=O)N1Cc2cc(C(=O)NCC(F)(F)F)nc(-c3cccc(-c4cc5ccccc5o4)c3)c2[C@@H]1CCO | / | ? | 9% | 23µM* | / | 6%
CCOC(=O)C1=C(CS(=O)(=O)c2ccc(Br)cc2)NC(=O)NC1c1ccccc1 (centres undefined) | / | i | / | i | / | /
CC(=O)OC1C=CCC2C(=O)c3cccc(O)c3C(O)C12 (centres undefined) | -6% | i | 0% | i | 0% | -4%
CC(C)(C)c1cc(C(=O)NNc2cccc(Cl)c2)n(Cc2ccccc2)n1 | 2% | ? | 18µM* | ? | ? | 21µM*
Cc1cc(O)c(NC(=S)NC(=O)c2ccc(-c3ccc(Cl)cc3)o2)cc1C | 12% | i | ? | i | 16µM* | ?
CCOCCCN(C(=O)c1ccco1)C(C(=O)NC1CCCC1)c1cccc(OC)c1OC (centres undefined) | ? | i | -11% | 16µM* | -5% | 1%
CC(CCCC(C)(C)O)NC(=O)c1cc(COc2ccc3ncccc3c2)on1 (centres undefined) | -10% | ? | -22% | 5.8µM* | 6% | -5%
CC(C)(C)C(=O)Nc1nc2cc3c(cc2s1)OCO3 | 3.3µM* | i | -25% | i | 0% | ?
COc1cc(OC)cc(C(=O)Nc2sc3c(c2C(N)=O)CCC3)c1 | ? | i | 2% | i | 0.58µM* | -9%
Cc1cc(C)n(CC(O)CN(c2ccccc2)S(=O)(=O)c2ccccc2)n1 (centres undefined) | -2% | i | 12% | i | 1% | 11%
